Structures are written as SMILES. Unmarked numbers belong to inactive results. A call without a number means that no potency is given here. Active and inactive are the calls of the source. Calls follow the shape of the dose curve; as a rule, active = well fitted activation curve with a large enough effect in the repeat runs; inconclusive = weak or mixed curves; inactive = flat fitted curve, though single readings scatter.

This assay in a line: A CellTox Green Cytotoxicity Assay to monitor cytotoxicity in HepG2 cells - 0 hour (AID 1224882). Also: nearly all actives have a fitted effect of over 35% in size. Conditions: CellTox Green fluorescence; series mostly up to 76.8 µM. An excerpt: National Center for Advancing Translational Sciences [NCATS]
NIH Chemical Genomics Center [NCGC]
U.S. Environmental Protection Agency [EPA]
National Institutes of Environmental Health Sciences [NIEHS]
National Toxicology Program [NTP]
Cell-based models are critical for drug discovery. Determining the natural cytotoxic effects resulting from test compounds is an essential research activity. A CellTox Green Cytotoxicity Assay to monitor cytotoxicity in real time of continues cell culture during 40 hours of the compound treatment was used to screen Tox21 10K library compounds in HepG2 cells. CellTox Green Cytotoxicity Assay is a nonlytic, homogeneous, biofluorescent method to measure cytotoxicity in cell culture after experimental manipulation. The assay system uses a proprietary asymmetric cyanine dye that is excluded from viable cells but preferentially stains the dead cell's DNA. […] Viable cells produce no appreciable increases in fluorescence. Therefore, the fluorescence signal produced by the binding interaction with dead cell DNA is proportional to cytotoxicity.
The mixture of HepG2 cell suspension and reagents were dispensed at 600cells/6 ul/well in 1536-well tissue culture treated black solid bottom plates using a Multidrop dispenser. After the assay plates were incubated at a 37 C/5% CO2 incubator for 5 hours, 23 nL of compounds dissolved in DMSO, positive and negative controls was transferred to the assay plate by a pintool work station. The plates were incubated at 37 C for 40 hours. The fluorescence intensity were measured at 0h, 8h, 16h, 24h, 32h and 40h time points using ViewLux plate reader during compound treatment.
In the case of `CO[Si](CCC1CCC2OC2C1)(OC)OC` (stereo not given), the Potency result was “inactive”.

On to `CC(C)N=C(N)/N=C(\N)Nc1ccc(Cl)cc1`, for which the Potency result was “inactive”.

For the molecule `CCCCCCC(C)Nc1ccc(Nc2ccccc2)cc1` (stereo not given), the Potency entry was “inactive”.

On to `CCCCCCCCCCCCCc1ccccc1`, for which the Potency result was “inactive”.

With `O=C1OC(OC(=O)c2cccnc2Nc2cccc(C(F)(F)F)c2)c2ccccc21` (stereo not given), the Potency entry is “inactive”.

In the case of `CCN(CC)CCOC(=O)C1(C2CCCCC2)CCCCC1`, the Potency result was “inactive”.

As for `Cc1cc(C)c(C=O)c(C)c1`, the Potency result was “inactive”.

With `CCCCCCCC/C=C\CCCCCCCC(=O)OCCOC(=O)CCCCCCC/C=C\CCCCCCCC`, the Potency entry was “inactive”.

On to `C=C/C=C/C=C/CCCCC`, for which the cytotoxicity was -3.64% [at 15.8 µM].

Turning to `c1ccc2c(c1)CCC2`, the Potency result was “inactive”.

For the molecule `CCOC(=O)CN`, the Potency entry was “inactive”.

Regarding `CCCCCCCC/C=C\CCCCCCCC(=O)NCc1ccc(O)c(OC)c1`, the Potency entry was “inactive”.

Take `CCCCCCCC/C=C/CCCOC(C)=O`: the Potency entry was “inactive”.

For `C/C=C/CO`, the Potency result was “inactive”.

As for `CNCC[C@H](Oc1cccc2ccccc12)c1cccs1`, the Potency result was “inactive”.

Consider `CCC1(c2cnc[nH]2)Cc2ccccc2C1`, for which the Potency result was “inactive”.

`C=CCCCCCCC=C`: the Potency entry is “inactive”.

`Nc1cc(Cl)c([N+](=O)[O-])cc1O`: the Potency entry is “inactive”.

As for `CCc1cccc(C)c1`, the Potency entry was “inactive”.

As for `CCCCCCCOC(=O)c1ccccc1C(=O)OCCCCCCC`, the Potency entry is “inactive”.

With `C=CC(=O)OCC(O)COc1ccccc1` (stereo not given), the Potency result is “inactive”.

As to `O=C(Nc1ccc(Cl)c(Cl)c1)c1cc(Cl)cc(Cl)c1O`, the Potency entry is “inactive”.

Take `CCO[Si](CCCSSSSCCC[Si](OCC)(OCC)OCC)(OCC)OCC`: the Potency result was “inactive”.

For the molecule `Cc1cn[nH]c1`, the Potency entry is “inactive”.

Take `Clc1cc(Cl)c(-c2c(Cl)c(Cl)cc(Cl)c2Cl)cc1Cl`: the Potency result is “inactive”.

`CCN(CC)CCSC(=O)C(c1ccccc1)c1ccccc1`: the Potency result is “inactive”.

In the case of `CC(C)=CCCC(C)CCOC(=O)C(C)C` (stereo not given), the Potency result is “inactive”.

In the case of `Cc1cccc(Br)c1`, the Potency result is “inactive”.

Consider `CCCC(C)CCC(C)=O` (stereo not given), for which the Potency result was “inactive”.

For the molecule `Cc1cncc(C)c1`, the Potency result is “inactive”.

With `Oc1cc2ccccc2cc1O`, the Potency result was “inactive”.

In the case of `CCCCN(C)C`, the Potency result is “inactive”.

For `CCN(CC)CCNc1ccc(CO)c2sc3ccccc3c(=O)c12`, the Potency result was “inactive”.

Regarding `CC1=C(/C=C/C(C)=C/C=C/C(C)=C\C=O)C(C)(C)CCC1`, the Potency entry was “inactive”.

With `COc1nccnc1CC(C)C`, the Potency entry was “inactive”.

As for `CCC1CCCCC1`, the Potency result is “inactive”.

Take `CCC(C)c1ccccc1` (stereo not given): the Potency result is “inactive”.

`CN(C)c1ccc(N=Nc2ccccc2C(=O)O)cc1`: the Potency result was “inactive”.

For the molecule `COc1cccc(CCc2ccccc2OCC(CN(C)C)OC(=O)CCC(=O)O)c1` (stereo not given), the Potency entry is “inactive”.

Turning to `CC1(C)C(=O)N(Br)C(=O)N1Br`, the Potency result is “inactive”.

The values above are taken from PubChem BioAssay (Tox21).
